Only some compounds are listed: those with a hit (about 1.3% of all), similar ones and a draw of the others.
AmpC detergent = AmpC beta-lactamase inhibition with detergent present | Potency, µM (series often up to 114 µM), for the others: at the top dose activity change, negative = inhibition, most hits filed as inhibitors | P00811 | AID 485294 | hit rate 0.041% among 370,000 | AmpC hydrolysis of nitrocefin, absorbance 480 nm, 0.01% Triton;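 further: 0% = no-compound wells and -100% = no-enzyme wells; nearly all actives have a fitted effect of over 25% in size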
Target sequence (P00811 whole entry, looked up): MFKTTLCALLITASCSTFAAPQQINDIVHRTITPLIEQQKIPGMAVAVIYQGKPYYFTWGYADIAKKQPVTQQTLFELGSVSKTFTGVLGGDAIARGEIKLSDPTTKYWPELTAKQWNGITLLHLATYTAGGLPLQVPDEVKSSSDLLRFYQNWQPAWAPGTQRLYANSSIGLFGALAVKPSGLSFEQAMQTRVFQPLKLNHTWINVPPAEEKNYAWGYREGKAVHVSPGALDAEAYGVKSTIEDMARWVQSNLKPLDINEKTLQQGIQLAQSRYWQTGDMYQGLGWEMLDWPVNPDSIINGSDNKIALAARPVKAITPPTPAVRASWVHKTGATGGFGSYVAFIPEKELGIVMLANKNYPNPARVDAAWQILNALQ
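20 mM phosphate pH 7.0 + 0.01% (detergent screen) or 0.0001% Triton X-100; 5.3 nM AmpC reagent; cpd preinc 15 min RT; nitrocefin (800 uM stock) to start; A480 q20 s × 4 min; Activity was normalised to no-enzyme and no-compound control wells.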
VACV mCherry inh = vaccinia inhibition (mCherry reporter). Vaccinia virus mCherry reporter infection, fluorescence. Potency, µM (highest dose often 36.5 µM), for the others: at the highest dose activity change, negative = inhibition, actives largely listed as inhibitors. hit rate 0.63% among 310,000. AID 720579; calls by dose curve; tested in A549 cells; further: on the % scale 0 is the no-effect control and ±100 the full control effect; nearly all actives have a fitted effect of over 35% in size
Vaccinia Venus = vaccinia inhibition (Venus reporter); AID 720580; hit rate 0.46% among 330,000; Potency, µM (top dose mostly 36.5 µM), for the others: at the highest dose activity change, negative = inhibition, hits mostly inhibitors; Vaccinia virus Venus reporter expression, fluorescence; calls by dose curve; tested in A549 cells; further: on the % scale 0 is the no-effect control and ±100 the full control effect; nearly all actives have a fitted effect of over 30% in size
AmpC no deterg = AmpC beta-lactamase inhibition without detergent; P00811; AmpC nitrocefin hydrolysis, absorbance 480 nm, 0.0001% Triton; Potency, µM (series often up to 57.1 µM), without a hit: at the highest dose activity change, negative = inhibition, usual class: inhibitors; hit rate 0.52% among 330,000;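 further: plate controls were no compound for no effect and no enzyme for full effect; nearly all actives have a fitted effect of over 20% in size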
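AmpC (5.3 nM in the dispensed reagent) in 20 mM phosphate pH 7.0 with 0.01% (detergent screen) or 0.0001% Triton X-100 was preincubated with compounds for 15 min at room temperature. Nitrocefin was then added from an 800 uM solution, and hydrolysis was followed at 480 nm.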
SARS PLpro yeast = inhibitors of SARS-CoV papain-like protease in yeast; S. cerevisiae expressing SARS-CoV PLpro, growth rescue; Potency, µM (top dose mostly 32.9 µM), for inactives: top-dose activity, positive = growth rescue, actives largely listed as activators; hit rate 0.19% among 330,000; calls by dose curve; further: 0% is about no effect; nearly all actives have a fitted effect of over 55% in size
* = called active by the depositor. Unless noted, the call rests on the fitted dose curve; in most records, active means well fitted curve in the direction sought with a large enough effect; inconclusive means small, poorly fitted or top-dose-only effect, or another doubt; inactive means no such curve, though single readings can be large; an effect the other way counts as inactive or inconclusive. Potency means the concentration at half of the fitted maximal effect.

What do the screens show for `Cc1cccc(N2CCN(C(=O)Cn3sc4nc(C)cc(C)c4c3=O)CC2C)c1` (configuration not stated)?
AmpC detergent: 50.1µM*; VACV mCherry inh: inactive; Vaccinia Venus: -27.1%; AmpC no deterg: -15.8%

Results for COc1ccc(CN2CCOc3ccc(CN4CCC(O)(c5cccnc5)CC4)cc3C2)cc1OC ?
VACV mCherry inh: -18.8%; Vaccinia Venus: -17.9%

How did CCOC1=C2CN(S(=O)(=O)c3ccc(C)cc3)C(c3ccccc3)CC2N(S(=O)(=O)c2ccccc2Cl)C(c2ccccc2)C1 (configuration not stated) do in these assays?
VACV mCherry inh: -0.6%; Vaccinia Venus: 2.7%

How did CCCCN1CC(c2nc3ccccc3n2CCCCOc2cc(C)ccc2C)CC1=O (configuration not stated) do in these assays?
AmpC detergent: -3.0%; VACV mCherry inh: inactive; Vaccinia Venus: -16.7%

How did O=c1c(-c2c(O)cc(O)c3c(=O)cc(-c4ccc(O)cc4)oc23)c(-c2ccc(O)cc2)oc2cc(O)cc(O)c12 do in these assays?
AmpC detergent: 2.1%; VACV mCherry inh: 1.2%; Vaccinia Venus: -0.5%; AmpC no deterg: 20µM*; SARS PLpro yeast: 19.3%

Results for Cc1c(C(=O)N(C)C2CCOC2)sc2ncnc(NCC3(c4ccccc4)CCOCC3)c12 (configuration not stated) ?
VACV mCherry inh: -0.8%; Vaccinia Venus: -2.1%

How did COc1cc(/C=N/Nc2cccc(C)c2)cc(Br)c1O do in these assays?
AmpC detergent: -1.5%; VACV mCherry inh: -4.9%; Vaccinia Venus: -0.4%; AmpC no deterg: 31.6µM*; SARS PLpro yeast: -4.2%

Results for CC1CCN(S(=O)(=O)c2ccc(NC(=O)c3cccs3)cc2)CC1 ?
AmpC detergent: inconclusive; Vaccinia Venus: inconclusive; AmpC no deterg: 28.2µM*; SARS PLpro yeast: -1.7%

What do the screens show for `Cc1sc2nc(CN(C(=O)c3cccs3)C3CCCC3)[nH]c(=O)c2c1C`?
AmpC detergent: -2.0%; VACV mCherry inh: inconclusive; Vaccinia Venus: inconclusive; AmpC no deterg: -13.1%; SARS PLpro yeast: 6.1%

Results for Cc1cnc(C)c(-c2ccc(F)c3c2OC(CNC(=O)/C=C/c2cccs2)C3)n1 (configuration not stated) ?
VACV mCherry inh: -5.9%; Vaccinia Venus: -12.3%

What do the screens show for `O=S(=O)(c1ccccc1)n1nc(-c2ccc(Cl)cc2)nc1NCc1ccc(F)cc1`?
AmpC detergent: 16.3%; VACV mCherry inh: -25.7%; Vaccinia Venus: -27.1%

How did O=C(NCCc1nnc2n1CCN(Cc1ccsc1)CC2)c1ccc(F)cc1 do in these assays?
VACV mCherry inh: -19.8%; Vaccinia Venus: -7.2%

How did O=C(NC1c2ccccc2-c2ccccc21)N1CCCCC1 do in these assays?
AmpC detergent: -13.2%; VACV mCherry inh: 7.08µM*; Vaccinia Venus: inconclusive; AmpC no deterg: -4.1%; SARS PLpro yeast: 4.4%

Results for CC1=C(C(=O)OC(C)C)C(c2cccc([N+](=O)[O-])c2)n2c(cc(=O)[nH]c2=S)N1 (configuration not stated) ?
AmpC detergent: -16.0%; VACV mCherry inh: -8.9%; Vaccinia Venus: -6.2%; AmpC no deterg: 35.5µM*; SARS PLpro yeast: 2.3%

What do the screens show for `Cc1ccc(/C=C/c2onc(C)c2S(=O)(=O)N2CCC(C(=O)N3CCC(N(C)C(C)C)CC3)CC2)cc1`?
AmpC detergent: -4.5%; VACV mCherry inh: -28.9%; Vaccinia Venus: inconclusive

How did COC(=O)[C@H](C)N(Cc1ccc(Cl)c(Cl)c1)S(=O)(=O)CCN1CCN(c2ccccc2)CC1 do in these assays?
VACV mCherry inh: 14.1µM*; Vaccinia Venus: inconclusive; AmpC no deterg: 69.6%; SARS PLpro yeast: -5.0%

Results for Cc1cc(C(=O)Nc2ccccc2-c2nc(CNC(=O)c3ccc(F)cc3F)c(C)o2)c(C)o1 ?
VACV mCherry inh: -5.3%; Vaccinia Venus: 1.2%

What do the screens show for `O=C(Nc1nc2ccccc2s1)C1CCN(S(=O)(=O)c2cc([N+](=O)[O-])ccc2Cl)CC1`?
AmpC detergent: 7.7%; AmpC no deterg: 7.94µM*; SARS PLpro yeast: -1.3%

Results for C=CCNc1nc(C(=O)OCC(=O)c2ccc(C)c([N+](=O)[O-])c2)cs1 ?
AmpC detergent: 1.9%; VACV mCherry inh: -11.1%; Vaccinia Venus: -4.8%; AmpC no deterg: 20µM*; SARS PLpro yeast: 16.6%

How did C#CCOCCOCCOCCNc1nc(N2CCN(C(=O)CCCCCCCCCCNC(=O)[C@H]([C@@H](C)CC)n3cc(CCCCCN)nn3)CC2)nc(N2CCN(C(=O)CCCCCCCCCCNC(=O)[C@H](CO)n3cc(CCCCCN)nn3)CC2)n1 do in these assays?
AmpC detergent: inconclusive; VACV mCherry inh: inconclusive; Vaccinia Venus: 10µM*; AmpC no deterg: 222.1%; SARS PLpro yeast: -2.4%

How did CCCc1nc(C(C)(C)O)c(C(=O)O)n1Cc1ccc(-c2ccccc2-c2nn[nH]n2)cc1 do in these assays?
AmpC detergent: 44.7µM*; AmpC no deterg: -57.2%; SARS PLpro yeast: 5.2%

How did Nc1nc(SCC(=O)Nc2ccccc2)nc2nc3c(cc12)CCCC3 do in these assays?
AmpC detergent: -4.0%; VACV mCherry inh: -23.7%; Vaccinia Venus: inconclusive; AmpC no deterg: 15.8µM*; SARS PLpro yeast: -10.9%

How did COc1cccc(C(=O)CC(=O)C(=O)Nc2cc(Cl)c(OC)cc2OC)c1 do in these assays?
AmpC detergent: -11.1%; AmpC no deterg: -34.0%; SARS PLpro yeast: -4.4%

Results for Cc1cc2c(cc3c(SCC(=O)Nc4cccc(Cl)c4C)nnc(C)n32)o1 ?
AmpC detergent: -7.8%; VACV mCherry inh: -6.4%; Vaccinia Venus: -10.6%

What do the screens show for `C/C(=N\NC(N)=S)C12CC3CC(CC(C3)C1)C2`?
AmpC detergent: -2.4%; VACV mCherry inh: 11.2µM*; Vaccinia Venus: 8.91µM*; AmpC no deterg: -33.0%; SARS PLpro yeast: 6.7%

What do the screens show for `CN1CCCN(C(=O)[C@@H]2C[C@@H](Sc3nc4ccccc4[nH]3)CN2Cc2ccc(OC(F)(F)F)cc2)CC1`?
VACV mCherry inh: -24.4%; Vaccinia Venus: -8.8%

How did COC(=O)[C@@H]1CCCN1Cc1ccc2c(c1)CN(Cc1ccccc1F)CCO2 do in these assays?
VACV mCherry inh: -9.6%; Vaccinia Venus: 2.9%

Bioassay records as filed in PubChem.
